Test results published in PMC7819943, “Rice protein-binding microarrays: a tool to detect cis-acting elements near promoter regions in rice”.
The full ranking holds about 39,000 sequences; the median of “fluorescence intensity (a.u.)” is about 4,300, and the highest 2% start at about 39,000. The full list was thinned out, with the highest values kept by preference.

biological target: T1, OsSMF1 (Oryza sativa, UniProt Q6ZLB0 1-436); experiment: protein-binding microarray (RPBM); PBS, 2% BSA, 51.3 ng/ul salmon testes DNA, 50 uM zinc acetate, 200 nM TF, 25 C, 1 h; high values mean tight binding; conditions: protein: recombinant; tags: N-terminal polyhistidine and DsRed monomer fusion (pET32a); chain copies: 2; label: CyDye5-dUTP incorporated in the synthesized complementary strand; 3' TTTTT single-stranded linker to array surface; dsDNA, one strand shown
T1 sequence: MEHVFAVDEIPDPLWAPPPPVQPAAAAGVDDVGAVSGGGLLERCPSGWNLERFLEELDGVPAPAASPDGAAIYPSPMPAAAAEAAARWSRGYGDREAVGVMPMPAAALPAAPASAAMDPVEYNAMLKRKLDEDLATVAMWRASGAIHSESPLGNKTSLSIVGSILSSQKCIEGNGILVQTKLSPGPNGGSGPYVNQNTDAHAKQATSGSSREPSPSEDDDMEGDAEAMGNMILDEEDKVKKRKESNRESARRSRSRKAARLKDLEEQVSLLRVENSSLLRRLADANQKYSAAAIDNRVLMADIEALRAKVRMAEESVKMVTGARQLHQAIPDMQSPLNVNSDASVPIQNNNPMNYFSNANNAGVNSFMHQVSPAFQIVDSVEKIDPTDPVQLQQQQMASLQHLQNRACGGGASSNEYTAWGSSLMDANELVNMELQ
Method in brief: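 Transcription factors, each fused N-terminally to a polyhistidine tag and DsRed, were expressed in E. coli BL21-CodonPlus and purified on Ni–NTA. A custom Agilent array was made double-stranded by primer extension with Cy5-dUTP and blocked with 2% BSA. It was incubated with 200 nM protein in PBS, 2% BSA, salmon testes DNA and 50 µM zinc acetate at 25 °C for 1 h, then washed. The binding signal is per-feature fluorescence intensity (arbitrary units) read on an Axon 4000B scanner.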

Row | Sequence | binding signal
1 | CACGCAGTAGGGATCGAGGATGTCGTACGCGTACCTCTTCCGGAGTCACCTAGTGCAG | 26100 fluorescence intensity (a.u.)
2 | CCCCACCGACGGCGTGCAAAGCGGCCACCCAGCTCGACGCCGGAGTCACCTAGTGCAG | 8120 fluorescence intensity (a.u.)
3 | CTCCAAATTAGTATCCAAACATCCGATGTGACATGGACTTCGGAGTCACCTAGTGCAG | 4370 fluorescence intensity (a.u.)
4 | CGCCTTCGTCCCATCTCGACCGTCCACGTGTGGCCCATCCCGGAGTCACCTAGTGCAG | 8200 fluorescence intensity (a.u.)
5 | GCAGTAGACACGACGTACTTGTCAATGGTGAGGCATTTATCGGAGTCACCTAGTGCAG | 3350 fluorescence intensity (a.u.)
6 | GGTTGTTCTAACAAATTGTTTATAAAACAATTTGATTTTGCGGAGTCACCTAGTGCAG | 3570 fluorescence intensity (a.u.)
7 | ACACGGATCGAACCCCTCCTCCCCGCCACGTCACCGATCCCGGAGTCACCTAGTGCAG | 38700 fluorescence intensity (a.u.)
8 | GAGAGGACGAAGGGAAAGAGAGAGATGGTGATGACGTGGCCGGAGTCACCTAGTGCAG | 31600 fluorescence intensity (a.u.)
9 | TGAATGCACGTACTGGTGATGAATCTCTGATGGATGGAAGCGGAGTCACCTAGTGCAG | 3210 fluorescence intensity (a.u.)
10 | GAACGGTAGAATGATTATTGCTCCTTCAGTTTTCGAGTAACGGAGTCACCTAGTGCAG | 3320 fluorescence intensity (a.u.)
11 | TATGGGGCCGTGATATTCAATGTGATGTGCATACAGCATGCGGAGTCACCTAGTGCAG | 3720 fluorescence intensity (a.u.)
12 | AATTACAGATTCCGTCAGAAAACTGTGAGACAGATTTATTCGGAGTCACCTAGTGCAG | 3290 fluorescence intensity (a.u.)
13 | GTATCAAAACATATTCAATCATAGATTTAATGAAAACTAACGGAGTCACCTAGTGCAG | 3360 fluorescence intensity (a.u.)
14 | TTTATTTCTACCGCCACGTAGGTGCCATGTCAATGTCACGCGGAGTCACCTAGTGCAG | 14300 fluorescence intensity (a.u.)
15 | GGCTCCGTCTTATCCTAACAACGCCAAGGGGCCACGTATGCGGAGTCACCTAGTGCAG | 7210 fluorescence intensity (a.u.)
16 | CTTTCCCTATCTTTCTCCTCATCATATGTGTCATGATGCACGGAGTCACCTAGTGCAG | 9020 fluorescence intensity (a.u.)
17 | ACACGTGGGTCCACGTAGGCGACACGTCAATGCCACGTCACGGAGTCACCTAGTGCAG | 55900 fluorescence intensity (a.u.)
18 | ATCGTCGCGGGGCCGCCGACGGCGCGCGGTGTGGCCGACGCGGAGTCACCTAGTGCAG | 6480 fluorescence intensity (a.u.)
19 | GTTTGGGGTTTCTTTCCTGCCTCGTGAGCTGACGCCGGTGCGGAGTCACCTAGTGCAG | 4080 fluorescence intensity (a.u.)
20 | ACTTAATAAAATCAAACGTCACAGTTCCGTACTTTTCAGTCGGAGTCACCTAGTGCAG | 35900 fluorescence intensity (a.u.)
21 | CCGCCTCGCCGCGTGCCTCTGGAACAATCTGGCGCTGCCGCGGAGTCACCTAGTGCAG | 3700 fluorescence intensity (a.u.)
22 | TTCCAACACTAGGATGGTATATGAACCACCAGGATACAAACGGAGTCACCTAGTGCAG | 41800 fluorescence intensity (a.u.)
23 | AATTATCTTGAAGCACCTCAACTCAACCTGATGTCATACACGGAGTCACCTAGTGCAG | 4390 fluorescence intensity (a.u.)
24 | CGCCGCCACAACCGCGCGCCGTCACCGCCGCGTGCCGTCACGGAGTCACCTAGTGCAG | 5070 fluorescence intensity (a.u.)
25 | TATGAACACATATGTAGCATACGCTTAAATAGACGAAGACCGGAGTCACCTAGTGCAG | 40500 fluorescence intensity (a.u.)
26 | TCTCGCCTACCACCAAGCTCATCTCGTTTCGTTAGCTACCCGGAGTCACCTAGTGCAG | 41600 fluorescence intensity (a.u.)
27 | AAACGCCAACGCCATACTCCACCTGACCTCACACTCGCACCGGAGTCACCTAGTGCAG | 3290 fluorescence intensity (a.u.)
28 | GGCCAGGCCACCCCAACACGCCAGCCTCCCGGGCCGTTGACGGAGTCACCTAGTGCAG | 3250 fluorescence intensity (a.u.)

Row | Sequence | binding signal
29 | GGTAGTCTGAAGCCTGTTGGTTATCCTCCTGGGAGTGTTGCGGAGTCACCTAGTGCAG | 3220 fluorescence intensity (a.u.)
30 | GTTAATTAATACTCTCCGTTTCATATTATAAGGCGTTTGACGGAGTCACCTAGTGCAG | 26400 fluorescence intensity (a.u.)
31 | TCGTCCGATCCCCTAGCGTGGCCACCGATCCGCCCGTCCCCGGAGTCACCTAGTGCAG | 3230 fluorescence intensity (a.u.)
32 | ATGATCAGATACACACTCTGGCTTGGCTTGTAGCTGCAACCGGAGTCACCTAGTGCAG | 50400 fluorescence intensity (a.u.)
33 | CTTAGCCGGCTATACGCGGCTACGTTGGCTGACTTGGTAGCGGAGTCACCTAGTGCAG | 4170 fluorescence intensity (a.u.)
34 | ATGTCAAGACAACAACAGTTGTAAATGTGATCTGGACATACGGAGTCACCTAGTGCAG | 3540 fluorescence intensity (a.u.)
35 | AGATCAGCAAGCGAACTGAATTTAATCAAATGTACTAGTACGGAGTCACCTAGTGCAG | 23000 fluorescence intensity (a.u.)
36 | ACCTCTGGTAGCAGCAGCAGCTCGCACGCAGCTCATCGTGCGGAGTCACCTAGTGCAG | 40700 fluorescence intensity (a.u.)
37 | CCGAGGCCCAATAAATTATGGGGTTGGCTCCAATAAATTACGGAGTCACCTAGTGCAG | 3940 fluorescence intensity (a.u.)
38 | AGCATTTCCATCCACCACACGCGTACGTCCCCGTCACGCGCGGAGTCACCTAGTGCAG | 7440 fluorescence intensity (a.u.)
39 | AATGTCCCATCTTTCGTGTGTAAGGCACGTTAGTCTCAGGCGGAGTCACCTAGTGCAG | 4290 fluorescence intensity (a.u.)
40 | TAACTTCTTGCAGAAATGCCTCGTCATCGGTGACGCCGTTCGGAGTCACCTAGTGCAG | 4870 fluorescence intensity (a.u.)
41 | CCATTGATTGATTATCAGTGGGCGTAATCATCAGTCTAAACGGAGTCACCTAGTGCAG | 42100 fluorescence intensity (a.u.)
42 | ATGGCTGTTGATTTTAATAGTGCAGGAGTGGTTTATAGCTCGGAGTCACCTAGTGCAG | 4220 fluorescence intensity (a.u.)
43 | TCTCAACCCTCAGGTAATCTACTGCTGCGCGTGGTGAATCCGGAGTCACCTAGTGCAG | 4080 fluorescence intensity (a.u.)
44 | CCAGCAGCCCCTCTCTCATCCATGGTAGTGCTCTGTCATGCGGAGTCACCTAGTGCAG | 3400 fluorescence intensity (a.u.)
45 | CAACGGCTATGAGCTGTCACACACTCACAGTAGTACTCCGCGGAGTCACCTAGTGCAG | 3850 fluorescence intensity (a.u.)
46 | TTTCCGCTATCGCGGTGCGCGCGGAAGGCCCCGCTGCGGCCGGAGTCACCTAGTGCAG | 39200 fluorescence intensity (a.u.)
47 | CTAAATCCTCGGGTCCACATGTCATACTCAGCCTCTTTACCGGAGTCACCTAGTGCAG | 5460 fluorescence intensity (a.u.)
48 | ATCTTATGGAATCCTATGAAATTCATATGGAATGCCTAATCGGAGTCACCTAGTGCAG | 65000 fluorescence intensity (a.u.)
49 | GCATGCGGGATAGGAGCTTGACTAGCATGACGAGGCAGAACGGAGTCACCTAGTGCAG | 5890 fluorescence intensity (a.u.)
50 | TTGACAATGTGGTGCTACAGTAAATATTTGATAATGATGGCGGAGTCACCTAGTGCAG | 3330 fluorescence intensity (a.u.)
51 | CCGCCACCCGCTGCCCGGGGAGCTCCGCCTTCACCTCCGCCGGAGTCACCTAGTGCAG | 7820 fluorescence intensity (a.u.)
52 | TTAGTTCACCCATCTTGCCAATGCTGTCATCGCCACAGCTCGGAGTCACCTAGTGCAG | 3310 fluorescence intensity (a.u.)
53 | TCAACCGTATCTGACGCCTGCATTTCCTCTACCAGCCAAGCGGAGTCACCTAGTGCAG | 4010 fluorescence intensity (a.u.)
54 | GTCCCTCCGCCGGCATCAGCTCAACGCCGCCGTCCTCCTCCGGAGTCACCTAGTGCAG | 3370 fluorescence intensity (a.u.)
55 | ATCCGGTTTTATCCGACGTGGCGGCTGAGTCGGCGCGGGACGGAGTCACCTAGTGCAG | 30700 fluorescence intensity (a.u.)
